In the library only some 0.65% were active in any assay of this set; here they are far more common.
RN4220 kill = growth inhibition of S. aureus RN4220, primary screen, OD600 | 16 h | inhibition, % (no concentration beside the values) | 330,000 tested, 0.33% active; in the data active means inhibition above about 85%
ugtP null kill = growth inhibition of ugtP-null S. aureus, primary screen, RN4220 ugtP deletion, OD600; growth inhibition, % (no concentration beside the values); 16 h; 330,000 tested, 0.54% active; AID 1259309, 2017; in the data active means growth inhibition above about 68%
BJeLR viability = MLPCN primary cell-based screen for lethality selective to Ras in HRASV12 cells; BJeLR (HRASV12) viability, CellTiter-Glo ATP luminescence, 48 h; inhibition, % (concentration not given with the values); 300,000 tested, 0.17% active; in the data active means inhibition above about 50%
Numbers stand for hits.

CCCCCCCCCCCCCCCCn1cc[n+](C)c1 was read as RN4220 kill 101, ugtP null kill 99 and BJeLR viability inactive.
Nc1c(-c2ccccc2)nc(Cl)nc1-c1ccccc1 was read as RN4220 kill inactive, ugtP null kill inactive and BJeLR viability inactive.
O=C(NN=Cc1ccc([N+](=O)[O-])s1)c1cncc(Br)c1 was read as RN4220 kill inactive and ugtP null kill 99.
Cc1ccc(C)n1-n1c(C)nc2sc(-c3ccccc3)cc2c1=O was read as RN4220 kill inactive, ugtP null kill inactive and BJeLR viability inactive.
`COc1ccc(C(=O)NC(=S)Nc2ccc(CN3CCOCC3)cc2)cc1Cl` gave RN4220 kill inactive, ugtP null kill 86.3 and BJeLR viability inactive.
For CN1/C(=C/c2cccc[n+]2CCO)Sc2ccccc21 the results were RN4220 kill inactive, ugtP null kill inactive and BJeLR viability inactive.
Screening Cc1ccc2nc(-c3ccncc3)cc(C(=O)N3CCOCC3)c2c1 returned BJeLR viability inactive.
`Cc1ccc(-c2cc(-c3ccccc3)cc(-c3ccccc3)[n+]2-c2ccc(C(=O)O)cc2)cc1` gave RN4220 kill inactive, ugtP null kill inactive and BJeLR viability inactive.
`COc1ccc(/C=C/C(=O)OCC(=O)NC2CCS(=O)(=O)C2)cc1` (stereo not given) gave RN4220 kill inactive and ugtP null kill inactive.
For CCc1nc(C)cn1S(=O)(=O)c1ccc(Cl)c(Cl)c1Cl the results were RN4220 kill inactive, ugtP null kill inactive and BJeLR viability inactive.
For CCOc1ccc(C(=O)NCC(c2ccco2)N2CCc3ccccc3C2)cc1 (stereo not given) the results were RN4220 kill inactive, ugtP null kill inactive and BJeLR viability inactive.
`CCc1nnc(NS(=O)(=O)c2ccc(NC(=S)NC(=O)c3ccccc3)cc2)s1` gave RN4220 kill inactive, ugtP null kill inactive and BJeLR viability inactive.
O=C1N(c2ccccc2C(F)(F)F)O[C@@]1(c1ccccc1)C1CCCC1 was read as RN4220 kill inactive and ugtP null kill inactive.
`Cc1cccc(CS(=O)(=O)Cc2ccc(C(=O)NCCc3ccccc3)o2)c1` gave RN4220 kill inactive, ugtP null kill inactive and BJeLR viability inactive.
Screening O=C(Cc1ccc(Cl)cc1)NCCc1c[nH]c2ccccc12 returned BJeLR viability inactive.
Screening Oc1ccccc1/C=N/Nc1nccnc1Cl returned BJeLR viability inactive.
Screening O=C(/C=C/c1cccs1)Nc1ccc(Br)cn1 returned RN4220 kill inactive, ugtP null kill inactive and BJeLR viability 53.3.
COc1ccc(/C=C(\C#N)C(=O)OCC(=O)NCc2ccco2)cc1 was read as RN4220 kill inactive, ugtP null kill inactive and BJeLR viability inactive.
`Cc1ccc(C=C2C(Cl)=C(Cl)C(Cl)=C2Cl)cc1` gave RN4220 kill 96.7, ugtP null kill 100.2 and BJeLR viability inactive.
For O=C(c1cc(-c2ccc(Cl)cc2)n(-c2ccc(Cl)cc2)n1)N1CCOCC1 the results were RN4220 kill inactive, ugtP null kill inactive and BJeLR viability inactive.
For Brc1ccccc1OCCNCc1ccccc1 the results were RN4220 kill inactive, ugtP null kill inactive and BJeLR viability inactive.
Screening Cc1ccc2c(c1)c1c3n2CCCNC3CCC1 (stereo not given) returned RN4220 kill inactive, ugtP null kill inactive and BJeLR viability inactive.
Screening CCCCCCCOC(=O)C[N+](C)(C)CCOC1CC2CCC1(C)C2(C)C (stereo not given) returned RN4220 kill 100.2, ugtP null kill 100.2 and BJeLR viability inactive.
`CCOC(=O)/C=C(\C)Sc1cc(O)c2ccccc2c1O` gave RN4220 kill 97 and ugtP null kill 93.
For Cc1ccc(-n2sc3ccccc3c2=O)cc1 the results were RN4220 kill 100, ugtP null kill 100 and BJeLR viability inactive.
Screening O=C(COC(=O)c1cc2ccccc2o1)c1ccccc1 returned RN4220 kill inactive, ugtP null kill inactive and BJeLR viability inactive.
`CCN(CC)C(=O)CSc1nc(O)cc(=O)n1-c1ccccc1OC` gave RN4220 kill inactive, ugtP null kill inactive and BJeLR viability inactive.
For COc1ccc(Cl)cc1Nc1nnc(-c2ccncc2)s1 the results were RN4220 kill inactive, ugtP null kill inactive and BJeLR viability inactive.
Screening CC(C)CCOC(=O)C[N+](C)(C)CCOC1CC2CCC1(C)C2(C)C (stereo not given) returned RN4220 kill inactive, ugtP null kill 100.7 and BJeLR viability inactive.
Cc1ccc(OC/C(O)=C(\C#N)c2nc3ccccc3s2)cc1 was read as RN4220 kill inactive, ugtP null kill 84 and BJeLR viability inactive.
For COc1ccc(NC(=O)C2=CC(c3ccco3)=NS(=O)(=O)N2C)cc1OC the results were RN4220 kill inactive, ugtP null kill inactive and BJeLR viability inactive.
Cc1[nH]cnc1C(=O)NN=Cc1ccc([N+](=O)[O-])s1 was read as RN4220 kill 100 and ugtP null kill 100.

Source: PubChem (several laboratories)
